Assay results taken from PubChem BioAssay (NCATS).
Records with an inconclusive call do not appear. Entries that show only a call come without a potency. Calls of active or inactive are those of the source. Calls follow the shape of the dose curve; as a rule, active = well fitted inhibition curve with a large enough effect; inconclusive = small, poorly fitted or top-dose-only effect; inactive = no such curve, though single readings can be large or run the other way.

What follows are molecules tested against Retinaldehyde dehydrogenase 3 (Homo sapiens) (UniProt P47895) (assay: qHTS for Inhibitors of the Aldehyde Dehydrogenase Family (ALDH1A3) Primary screen (AID 2061315)). Details: ALDH inhibition qHTS; series mostly up to 56 µM.

Row | Structure (SMILES) | Potency | activity change, negative = inhibition
1 | CC1=CCC(C(C)(C)O[C@@H]2O[C@H](CO[C@@H]3O[C@@H](C)[C@H](O)[C@@H](O)[C@H]3O)[C@@H](O)[C@H](O)[C@H]2O)CC1 (stereo not given in full) | inactive | –
2 | C/C=C(\C)C(=O)O[C@H]1[C@@H](O[C@]2(COC(=O)CC(C)C)O[C@H](COC(=O)C(C)C)[C@@H](OC(C)=O)[C@@H]2O)O[C@H](COC(C)=O)[C@@H](O)[C@@H]1O | inactive | –
3 | CC1CCC23COC(=O)C2=CC(O)CC3C1(C)CCc1ccoc1 (stereo not given) | inactive | –
4 | CC1=C2C=C(CO)C(CO)CCC2(C)CCC1=O (stereo not given) | inactive | –
5 | C[C@H](NC(=O)CCc1nc2ccccc2c(=O)[nH]1)c1ccccc1 | inactive | –
6 | NCCCNc1ccc(Nc2nccc(Nc3cc(C4CC4)[nH]n3)n2)cc1 | inactive | –
7 | COC1=CC(=O)C=C(C)C12Oc1c(Cl)c(OC)cc(OC)c1C2=O (stereo not given) | inactive | –
8 | Cc1ccn(-c2cc(Cl)ccc2[C@@H](Oc2cc(-c3ccc(C[C@H](N)C(=O)O)cc3)nc(N)n2)C(F)(F)F)n1 | inactive | –
9 | C=C(CCO)C(=O)OCC1OCC(OC(=O)C(=C)CCO[C@@H]2O[C@H](COC(=O)C(=C)CCO[C@@H]3O[C@H](CO)[C@@H](O)[C@H](O)[C@H]3O)[C@@H](O)[C@H](O)[C@H]2O)C(O)C1O (stereo not given in full) | inactive | –
10 | CC[C@H](C)[C@H](NC(=O)[C@H](Cc1ccc(O)cc1)NC(=O)[C@@H](N)C(C)C)C(=O)N[C@@H](Cc1cnc[nH]1)C(=O)N1CCC[C@H]1C(=O)N[C@@H](Cc1ccccc1)C(=O)O | – | 1.7% [at 5.59 µM] (inactive)
11 | CC1C(=O)OCC2=CC[N+]3([O-])CCC(OC(=O)C(C)(O)C1(C)O)C23 (stereo not given) | inactive | –
12 | C[C@@H]1O[C@@H](O[C@H]2[C@H](OC(=O)[C@]34CCC(C)(C)C[C@H]3C3=CCC5[C@@]6(C)C[C@H](O)[C@H](O[C@@H]7O[C@H](CO)[C@@H](O[C@H]8OC[C@](O)(CO)[C@H]8O)[C@H](O)[C@H]7O)[C@@](C)(CO)C6[C@H](O)C[C@@]5(C)[C@]3(C)C[C@H]4O)OC[C@H](O)[C@@H]2O)[C@H](O)[C@H](O)[C@H]1O[C@@H]1OC[C@@H](O)[C@H](O[C@@H]2OC[C@](O)(CO)[C@H]2O)[C@H]1O (stereo not given in full) | – | -7.49% [at 11.2 µM] (inactive)
13 | O=C(Nc1ccn(Cc2c(F)cccc2C(F)(F)F)n1)c1c(F)cccc1F | inactive | –
14 | CC1CCC2(NC1)OC1CC3C4CC=C5CC(O[C@@H]6O[C@H](CO)[C@@H](O[C@@H]7O[C@@H](C)[C@H](O)[C@@H](O)[C@H]7O)[C@H](O)[C@H]6O[C@@H]6O[C@@H](C)[C@H](O)[C@@H](O)[C@H]6O)CCC5(C)C4CCC3(C)C1C2C (stereo not given in full) | inactive | –
15 | CCC(C)C(=O)OC1CC(O)C23C4OCC5(C(O)CC2C1(C)C(O)O4)C3C(=O)CC1(C)C(c2ccoc2)CC2OC215 (stereo not given) | inactive | –
16 | C=C[C@H]1[C@H](O[C@@H]2O[C@H](CO)[C@@H](O)[C@H](O)[C@H]2O)OC=C(C(=O)OC)[C@H]1C[C@@H]1N[C@H](C(=O)O)Cc2c1[nH]c1ccccc21 | inactive | –
17 | CC(=O)O[C@H]1C[C@@](O)(C(C)C)C2[C@@H](OC(=O)c3ccc(O)cc3)C[C@@]3(C)O[C@H]3C[C@]21C (stereo not given in full) | inactive | –
18 | C=C(C)[C@H]1CC[C@]2(C(=O)O)CC[C@]3(C)C(CCC4[C@@]5(C)CCC(=O)C(C)(C)C5CC[C@]43C)C12 (stereo not given in full) | inactive | –
19 | C[C@@H]1C(=O)O[C@H]2[C@H]1CC[C@@]1(C)C(=O)C=C[C@@](C)(O)[C@H]21 | inactive | –
20 | CC(=O)O[C@H]1C[C@H](OC(C)=O)[C@]2(C)[C@H](CC[C@@]34O[C@@H]3C3=C(C)C(=O)O[C@@H]3C[C@H]42)C1(C)C | inactive | –

Row | Structure (SMILES) | Potency | activity change, negative = inhibition
21 | C=C1CCC2C(C)(C)CCCC2(C)C1CC/C(C)=C\CO (stereo not given) | inactive | –
22 | CC(O)/C=C/C1(O)C(C)C(O)C(O[C@@H]2O[C@H](CO)[C@@H](O)[C@H](O)[C@H]2O)CC1(C)C (stereo not given in full) | inactive | –
23 | CC(=O)O[C@H]1[C@H](OC(=O)C(C)C)[C@]2(C)OC3(CC[C@]2(C)[C@H]2CCC[C@]4(CO4)[C@]12C)COC(=O)C3 (stereo not given in full) | inactive | –
24 | COc1c2c(nc3occc13)C(CC=C(C)C)(OC)C(O)CC2 (stereo not given) | inactive | –
25 | Nc1ccc(S(=O)(=O)Nc2nccs2)cc1 | inactive | –
26 | O=C(CCCN1CCN(c2ccc(F)cc2)CC1)NC1c2ccccc2CSc2ccccc21 (stereo not given) | inactive | –
27 | COc1cc(O)cc(/C=C/c2cccc(O)c2)c1 | inactive | –
28 | C[C@H]1CC[C@H]2[C@@H](C=C[C@@](C)(O)[C@]2(C)C(=O)CCO)C1 | inactive | –
29 | COC(=O)[C@@H](NC(=O)[C@H](CC(C)C)NC(=O)N(Cc1ccccc1)C[C@@H](O)[C@H](Cc1ccccc1)NC(=O)OC(C)(C)C)C(C)C | – | 16.3% [at 11.2 µM] (inactive)
30 | C=C1CCC2C(C)(C(=O)O)CC(O)CC2(C)C1CC/C(C)=C/C(=O)O (stereo not given) | inactive | –
31 | C=C1CC[C@@H]2[C@](C)(CO)[C@H](O)CC[C@@]2(C)[C@@H]1C/C=C1/C(=O)OCC1O (stereo not given in full) | inactive | –
32 | C[C@H]1CC(=O)Nc2cccc(-c3cnn(C(C)(C)C)c3)c2N1 | inactive | –
33 | C[C@@H]1O[C@@H](O[C@H]2[C@H](OC(=O)[C@]34CCC(C)(C)C[C@H]3C3=CCC5[C@@]6(C)C[C@H](O)[C@H](O[C@@H]7O[C@H](CO)[C@@H](O)[C@H](O)[C@H]7O)[C@@](C)(CO)C6[C@H](O)C[C@@]5(C)[C@]3(C)CC4)OC[C@H](O)[C@@H]2O)[C@H](O)[C@H](O)[C@H]1O[C@@H]1OC[C@@H](O)[C@H](O[C@@H]2OC[C@](O)(CO)[C@H]2O)[C@H]1O (stereo not given in full) | – | 7.08% [at 11.2 µM] (inactive)
34 | CC1(C)CC[C@]2(C(=O)O)CC[C@]3(C)C(=CCC4[C@@]5(C)CC[C@H](O)C(C)(C)C5CC[C@]43C)C2C1 (stereo not given in full) | inactive | –
35 | C=C(C)[C@@H]1CC[C@]2(C)CC[C@]3(C)C(CCC4[C@@]5(C)CC[C@H](O)C(C)(C)C5CC[C@]43C)C12 (stereo not given in full) | inactive | –
36 | CO[C@H]1C[C@@H]2CC[C@@H](C)[C@@](O)(O2)C(=O)C(=O)N2CCCC[C@H]2C(=O)O[C@H]([C@H](C)C[C@H]2CC[C@@H](OP(C)(C)=O)[C@H](OC)C2)CC(=O)[C@H](C)/C=C(\C)[C@@H](O)[C@@H](OC)C(=O)[C@H](C)C[C@H](C)/C=C/C=C/C=C/1C | inactive | –
37 | C=C1CCC2C(C)(C)CCC[C@]2(C)[C@H]1C/C=C(\CO)C(=O)C(=O)O (stereo not given in full) | inactive | –
38 | C=C1C(=O)OC2C=C(C)CC/C=C(\CO)CC(O)C12 (stereo not given) | inactive | –
39 | CC[C@H](C)/C=C(C)/C=C/C1=CC2=CC(=O)[C@]3(C)OC(=O)[C@@H](C(C)=O)[C@@H]3C2=CO1 | inactive | –
40 | CC(C)C[C@H](CC(=O)NO)C(=O)N[C@@H](Cc1ccc2ccccc2c1)C(=O)N[C@@H](C)C(=O)NCCN | inactive | –
